The panel holds about 83,000 compounds, 20% with a hit somewhere; the sample as a whole holds those more often.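 Percent growth is the endpoint: 0 to 100 indicates growth inhibition (40 means 60% inhibition), 0 means no net growth, and negative values indicate cell death.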 Values without a mark were called inactive. Activity calls are given as the source filed them. The calls were made as follows: active = growth percent below 10; inactive = the rest.
Tests used:
Test in all cases: NCI-60 one-dose screen, 48 h (100 = growth as untreated, 0 = no growth, -100 = all killed)
[1] = system: HT29 colon; conditions: 10 µM unless noted
[2] = system: SNB-75 CNS; conditions: 10 µM unless noted
[3] = system: SNB-19 CNS; conditions: 10 µM unless noted
[4] = system: U251 CNS; conditions: 10 µM unless noted
[5] = system: PC-3 prostate; conditions: 10 µM unless noted
[6] = system: SK-MEL-5 melanoma; conditions: 10 µM unless noted
[7] = system: UACC-62 melanoma; conditions: 10 µM unless noted
[8] = system: LOX IMVI melanoma; conditions: 10 µM unless noted
[9] = system: SK-MEL-28 melanoma; conditions: 10 µM
[10] = system: SK-MEL-2 melanoma; conditions: 10 µM unless noted

CC(=O)c1ccc(NC(=O)Nc2ccc(S(=O)(=O)Nc3ccc(Cl)nn3)cc2)cc1
growth [1]: 111% | growth [2]: 86.4% | growth [3]: 95.8% | growth [4]: 103% | growth [5]: 104% | growth [6]: 100% | growth [7]: 92% | growth [8]: 99% | growth [9]: 107% | growth [10]: 108%

O=C1NC(=S)NC(=O)C1=Cc1cn(Cc2cn(Cc3cccc4ccccc34)nn2)c2ccccc12
growth [1]: 114% | growth [2]: 79.4% | growth [3]: 97.9% | growth [4]: 102% | growth [5]: 93.9% | growth [6]: 93.9% | growth [7]: 88.3% | growth [8]: 91.1% | growth [9]: 103% | growth [10]: 114%

CNC(=O)c1cc(Oc2ccc(CC(=O)Nc3cc(C(C)(C)C)cn3C)cc2)ccn1
growth [1]: 88% | growth [2]: 52.4% | growth [3]: 69.9% | growth [4]: 88.6% | growth [5]: 75.9% | growth [6]: 8.83% (active) | growth [7]: 62.9% | growth [8]: 67% | growth [9]: 79.8% | growth [10]: 67.1%

CCOC(=O)C1=CN(C)C=C(C(=O)OCC)C1c1cc(Br)c(OCC)c(OC)c1
growth [1]: 7.46% (active) | growth [2]: 43.5% | growth [3]: 64.8% | growth [4]: 34.8% | growth [5]: 45.2% | growth [6]: 36.1% | growth [7]: -48% (active) | growth [8]: 18.3% | growth [9]: 18.8% | growth [10]: 72.3%

Nc1ncnc(N)c1NC(=O)c1ccc(OCc2ccccc2)cc1
growth [1]: 96.3% | growth [2]: 110% | growth [3]: 103% | growth [4]: 102% | growth [5]: 106% | growth [6]: 102% | growth [7]: 99% | growth [8]: 110% | growth [9]: 117% | growth [10]: 93.1%

C[C@@H](C(=O)NCCCC#Cc1cnc(Nc2ccc(C#N)cc2)nc1NC1CC1)N(C)C(=O)/C=C/CN(C)C
growth [1]: 19.3% | growth [2]: 80.5% | growth [3]: 58.9% | growth [4]: 21.4% | growth [5]: 63.2% | growth [6]: 35.9% | growth [7]: 52.2% | growth [8]: 49% | growth [9]: 52.1% | growth [10]: 65.3%

Cc1nc2ccccc2c(/C=C/c2ccccc2)c1C(=O)/C=C/c1ccc(Cl)cc1
growth [1]: -8.66% (active) | growth [2]: 57.8% | growth [3]: 13.6% | growth [4]: -33.2% (active) | growth [5]: 33.9% | growth [6]: 32.4% | growth [7]: 34.9% | growth [8]: -90.3% (active) | growth [9]: 19.2% | growth [10]: 14.7%

O=C1/C(=C/c2ccc(O)cc2)COc2ccc(O)c(O)c21
growth [1]: 44.6% | growth [2]: 29.6% | growth [3]: 46.9% | growth [4]: 9.17% (active) | growth [5]: 41.9% | growth [6]: 44.1% | growth [7]: 24.3% | growth [8]: -48.1% (active) | growth [9]: 52.7% | growth [10]: 85.2%

O=C1Nc2ccccc2/C1=C/c1cccs1
growth [1]: 110% | growth [2]: 103% | growth [3]: 83.2% | growth [4]: 83.2% | growth [5]: 92.3% | growth [6]: 85.9% | growth [7]: 85.9% | growth [8]: 93% | growth [9]: 102% | growth [10]: 110%

Cc1cc2c(c(C)c1Cl)C(=O)/C(=C/c1ccco1)O2
growth [1]: 98.3% | growth [2]: 76.7% | growth [3]: 95.2% | growth [4]: 96.2% | growth [5]: 98.5% | growth [6]: 69.9% | growth [7]: 88.7% | growth [8]: 93% | growth [9]: 107% | growth [10]: 102%

CC[C@]1(O)C[C@@H]2CN(CCc3c([nH]c4ccccc34)[C@@](C(=O)OC)(c3cc4c(cc3OC)N(C)[C@H]3[C@@](O)(C(=O)OC)[C@H](OC(=O)CCCBr)[C@]5(CC)C=CCN6CC[C@]43[C@@H]65)C2)C1
growth [1]: 4.86% (active) | growth [2]: 13.2% | growth [3]: 28.8% | growth [4]: 13.5% | growth [5]: 20.1% | growth [6]: -42.8% (active) | growth [7]: 34.8% | growth [8]: 8.02% (active) | growth [9]: 67.3% | growth [10]: 13.6%

CCCCOCc1cc(CN2CCN(C)CC2)c(O)c2ncccc12
growth [1]: 96% | growth [2]: 68.2% | growth [3]: 48.6% | growth [4]: 27.8% | growth [5]: 34.3% | growth [6]: 50.6% | growth [7]: 53% | growth [8]: 35.9% | growth [9]: 74.7% | growth [10]: 97.7%

COc1ccc(CN2CCCC(C(=O)c3ccc(C(F)(F)F)cc3)C2)c(O)c1 (stereo not given)
growth [1]: 1.6% (active) | growth [2]: -1.83% (active) | growth [3]: 44.1% | growth [4]: 18.5% | growth [5]: 25.6% | growth [6]: 19.6% | growth [7]: 28.3% | growth [8]: 25.5% | growth [9]: 36.4% | growth [10]: -43.2% (active)

Nc1ccc(-n2c(=O)oc3ccc(Cl)cc3c2=O)c(Cl)c1
growth [1]: 3.86% (active) | growth [2]: -41.3% (active) | growth [3]: 16.2% | growth [4]: -8.77% (active) | growth [5]: 2.14% (active) | growth [6]: -83.9% (active) | growth [7]: -34.9% (active) | growth [8]: 0.455% (active) | growth [9]: -10.6% (active) | growth [10]: -31.6% (active)

Cc1ccc2sc3c(NCCCNCCO)nc4ccccc4c3c(=O)c2c1
growth [1]: -65% (active) | growth [2]: 33.3% | growth [3]: 68.5% | growth [4]: -39.5% (active) | growth [5]: 39.3% | growth [6]: 85.6% | growth [7]: -25.3% (active) | growth [8]: -27.3% (active) | growth [9]: 79.8% | growth [10]: 90.8%

N#CC(C#N)=Cc1c(-c2ccccc2)[nH]c2ccccc12
growth [1]: 14.3% | growth [2]: 2.62% (active) | growth [3]: 37.8% | growth [4]: 32.1% | growth [5]: 9.36% (active) | growth [6]: 14.9% | growth [7]: 32.2% | growth [8]: 48.3% | growth [9]: 42.7% | growth [10]: 45.7%

CCN(CC)CCNC(=O)C(Cl)=C1C(Cl)=C(Cl)C(Cl)=C1Cl
growth [1]: 41.3% | growth [2]: 48.4% | growth [3]: 85.5% | growth [4]: 40.8% | growth [5]: 56.2% | growth [6]: 47% | growth [7]: 55.1% | growth [8]: 22.6% | growth [9]: 72.7% | growth [10]: 47.6%

O=Cc1c(OCc2cnnn2CC(=O)Nc2ccc(Br)cc2)ccc2ccccc12
growth [1]: 97.8% | growth [2]: 72.6% | growth [3]: 90.4% | growth [4]: 90.4% | growth [5]: 90.2% | growth [6]: 93.9% | growth [7]: 68.4% | growth [8]: 79.5% | growth [9]: 99.9% | growth [10]: 102%

CCCCN1CCN(c2ccc3nc(-c4ccc5nc(-c6ccc(OCC)cc6)[nH]c5c4)[nH]c3c2)CC1
growth [1]: 21.4% | growth [2]: 60% | growth [3]: 85.3% | growth [4]: 60.5% | growth [5]: 56.7% | growth [6]: 49.3% | growth [7]: 59.9% | growth [8]: -81% (active) | growth [9]: 61.6% | growth [10]: 86.6%

O=C(COc1cc(O)c2c(=O)cc(-c3ccccc3)oc2c1)Nc1ccccc1
growth [1]: 106% | growth [2]: 88% | growth [3]: 87.4% | growth [4]: 93.7% | growth [5]: 86.2% | growth [6]: 99% | growth [7]: 93.7% | growth [8]: 89.6% | growth [9]: 107% | growth [10]: 96.6%

Fc1cccc(COc2ccc(Nc3ncnc4onc(-c5ccccc5)c34)cc2)c1
growth [1]: 3.86% (active) | growth [2]: -34.9% (active) | growth [3]: 21% | growth [4]: 22.5% | growth [5]: 18.4% | growth [6]: 19.2% | growth [7]: 23.5% | growth [8]: 23.1% | growth [9]: 55.2% | growth [10]: 35.9%

COc1cccc(C(=O)Cn2cc(/C=C(\C#N)S(=O)(=O)c3ccccc3)c3ccccc32)c1
growth [1]: 111% | growth [2]: 92.6% | growth [3]: 95.4% | growth [4]: 103% | growth [5]: 109% | growth [6]: 92.4% | growth [7]: 87.5% | growth [8]: 94.8% | growth [9]: 112% | growth [10]: 85.9%

COC(=O)/C(=C\c1c(C)[nH]c2ccccc12)S(=O)(=O)c1ccccc1
growth [1]: 9.54% (active) | growth [2]: -8.87% (active) | growth [3]: 19.1% | growth [4]: 25.7% | growth [5]: -1.81% (active) | growth [6]: 34.1% | growth [7]: 53.8% | growth [8]: 15.6% | growth [9]: 16.6% | growth [10]: 23.9%

COc1cc(/C=C/C(=O)c2ccc(Cl)cc2)cc(CN2CCCCC2)c1O
growth [1]: 19.4% | growth [2]: 70.9% | growth [3]: 85.4% | growth [4]: 74.6% | growth [5]: 90.6% | growth [6]: 90.7% | growth [7]: 87.4% | growth [8]: 87.4% | growth [9]: 97.9% | growth [10]: 108%

COc1cc(C(C)n2cc(-c3ccccc3)nn2)ccc1OC1CCCCC1 (stereo not given)
growth [1]: 82.3% | growth [2]: 68.1% | growth [3]: 68.7% | growth [4]: 81% | growth [5]: 69.6% | growth [6]: 29.9% | growth [7]: 55.7% | growth [8]: 63.1% | growth [9]: 95.1% | growth [10]: 92.8%

Reference: PubChem BioAssay (NCI)
